Assay results taken from the supplement of paper PMC11732987, “Enantioselective OTUD7B fragment discovery through chemoproteomics screening and high-throughput optimisation” (Communications Chemistry, 2025).

Legend:
Assay in all cases: log2 ratio of Biotin-Ahx-Ub-VS probe labelling (fragment/DMSO); higher = less target engagement (more negative = stronger competition), active = hit call of the paper (q ≤ 0.05, log2 ratio ≤ -1)
Conditions in all cases: compound concentration: 200 uM; treatment time: 3 h
[1] = biological target: T1, OTUD6B (UniProt Q8N6M0)
T1 sequence (whole entry): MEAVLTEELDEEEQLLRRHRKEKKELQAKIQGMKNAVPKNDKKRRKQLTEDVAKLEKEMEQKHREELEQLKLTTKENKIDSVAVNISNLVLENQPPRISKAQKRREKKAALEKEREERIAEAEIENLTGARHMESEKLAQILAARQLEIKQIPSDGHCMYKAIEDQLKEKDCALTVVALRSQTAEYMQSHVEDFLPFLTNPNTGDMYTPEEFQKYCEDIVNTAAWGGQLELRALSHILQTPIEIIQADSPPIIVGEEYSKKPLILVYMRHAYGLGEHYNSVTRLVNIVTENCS
Procedure, shortened: (§1)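 Global-median-normalised Spectronaut label-free quantities were compared by unpaired t-test, and values are average log2 ratios of fragment over vehicle. Only proteins with ≥2 unique peptides were used. HEK293T lysate (495 µg per sample) was treated in triplicate with fragment at 200 µM or vehicle for 3 h and then with Biotin-Ahx-Ub-VS at 0.5 µM final for 1 h. Labelled DUBs were then NeutrAvidin-enriched, digested with LysC and trypsin, and run by diaPASEF LC-MS/MS.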

[2] = biological target: T2, OTUD7B (UniProt Q6GQQ9)
T2 sequence (whole entry): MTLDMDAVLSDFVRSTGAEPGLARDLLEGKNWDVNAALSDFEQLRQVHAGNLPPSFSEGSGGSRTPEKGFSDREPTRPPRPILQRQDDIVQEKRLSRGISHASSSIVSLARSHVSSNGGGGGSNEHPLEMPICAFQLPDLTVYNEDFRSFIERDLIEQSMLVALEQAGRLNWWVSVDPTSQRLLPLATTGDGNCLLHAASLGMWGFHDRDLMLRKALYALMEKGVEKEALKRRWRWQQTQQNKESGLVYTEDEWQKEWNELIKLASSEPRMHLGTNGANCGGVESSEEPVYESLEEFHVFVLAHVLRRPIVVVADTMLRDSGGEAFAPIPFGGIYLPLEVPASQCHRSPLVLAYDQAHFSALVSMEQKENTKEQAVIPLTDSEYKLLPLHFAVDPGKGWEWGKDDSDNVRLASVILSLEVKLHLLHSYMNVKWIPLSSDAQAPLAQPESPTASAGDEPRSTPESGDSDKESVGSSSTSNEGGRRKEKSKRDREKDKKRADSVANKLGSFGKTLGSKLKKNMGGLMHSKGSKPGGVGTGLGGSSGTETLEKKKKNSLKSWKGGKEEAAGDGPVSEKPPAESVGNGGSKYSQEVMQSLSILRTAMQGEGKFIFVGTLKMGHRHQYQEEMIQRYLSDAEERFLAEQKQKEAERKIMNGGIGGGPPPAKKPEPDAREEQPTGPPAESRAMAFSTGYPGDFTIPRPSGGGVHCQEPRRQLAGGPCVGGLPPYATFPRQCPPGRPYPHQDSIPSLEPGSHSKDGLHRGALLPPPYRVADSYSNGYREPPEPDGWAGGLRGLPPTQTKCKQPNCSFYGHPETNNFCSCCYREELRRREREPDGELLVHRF
Procedure, shortened: as §1

[3] = biological target: PRPF8 (UniProt Q6P2Q9)
Procedure, shortened: as §1

[4] = biological target: T3, PSMD7 (UniProt P51665)
T3 sequence (whole entry): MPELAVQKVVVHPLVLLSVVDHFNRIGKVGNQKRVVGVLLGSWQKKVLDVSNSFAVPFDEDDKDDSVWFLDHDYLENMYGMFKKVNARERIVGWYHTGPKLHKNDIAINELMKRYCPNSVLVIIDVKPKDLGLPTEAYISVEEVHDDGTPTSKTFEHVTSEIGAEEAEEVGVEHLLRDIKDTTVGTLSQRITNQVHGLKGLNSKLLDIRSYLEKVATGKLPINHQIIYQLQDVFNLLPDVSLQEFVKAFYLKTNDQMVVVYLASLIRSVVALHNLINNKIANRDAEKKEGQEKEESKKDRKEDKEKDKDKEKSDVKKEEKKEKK
Procedure, shortened: as §1

[5] = biological target: UCHL1 (UniProt P09936)
Procedure, shortened: as §1

[6] = biological target: T4, UCHL3 (UniProt P15374)
T4 sequence (whole entry): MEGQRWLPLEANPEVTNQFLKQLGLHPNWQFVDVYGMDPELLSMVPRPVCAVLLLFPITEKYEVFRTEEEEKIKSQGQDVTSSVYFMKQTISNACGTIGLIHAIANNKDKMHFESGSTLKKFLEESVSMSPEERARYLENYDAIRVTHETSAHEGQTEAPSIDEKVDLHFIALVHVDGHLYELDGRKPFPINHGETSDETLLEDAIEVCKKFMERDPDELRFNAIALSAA
Procedure, shortened: as §1

[7] = biological target: T5, UCHL5 (UniProt Q9Y5K5)
T5 sequence (whole entry): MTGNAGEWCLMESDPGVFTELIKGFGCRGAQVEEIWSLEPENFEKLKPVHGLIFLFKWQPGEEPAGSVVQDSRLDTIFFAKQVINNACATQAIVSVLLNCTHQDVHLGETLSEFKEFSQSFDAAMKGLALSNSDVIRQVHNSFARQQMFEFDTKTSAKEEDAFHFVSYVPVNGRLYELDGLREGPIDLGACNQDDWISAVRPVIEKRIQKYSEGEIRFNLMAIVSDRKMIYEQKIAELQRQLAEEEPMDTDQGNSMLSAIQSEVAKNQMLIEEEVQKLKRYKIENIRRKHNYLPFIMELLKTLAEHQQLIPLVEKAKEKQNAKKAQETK
Procedure, shortened: as §1

[8] = biological target: USP10 (UniProt Q14694)
Procedure, shortened: as §1

[9] = biological target: T6, USP15 (UniProt Q9Y4E8)
T6 sequence (whole entry): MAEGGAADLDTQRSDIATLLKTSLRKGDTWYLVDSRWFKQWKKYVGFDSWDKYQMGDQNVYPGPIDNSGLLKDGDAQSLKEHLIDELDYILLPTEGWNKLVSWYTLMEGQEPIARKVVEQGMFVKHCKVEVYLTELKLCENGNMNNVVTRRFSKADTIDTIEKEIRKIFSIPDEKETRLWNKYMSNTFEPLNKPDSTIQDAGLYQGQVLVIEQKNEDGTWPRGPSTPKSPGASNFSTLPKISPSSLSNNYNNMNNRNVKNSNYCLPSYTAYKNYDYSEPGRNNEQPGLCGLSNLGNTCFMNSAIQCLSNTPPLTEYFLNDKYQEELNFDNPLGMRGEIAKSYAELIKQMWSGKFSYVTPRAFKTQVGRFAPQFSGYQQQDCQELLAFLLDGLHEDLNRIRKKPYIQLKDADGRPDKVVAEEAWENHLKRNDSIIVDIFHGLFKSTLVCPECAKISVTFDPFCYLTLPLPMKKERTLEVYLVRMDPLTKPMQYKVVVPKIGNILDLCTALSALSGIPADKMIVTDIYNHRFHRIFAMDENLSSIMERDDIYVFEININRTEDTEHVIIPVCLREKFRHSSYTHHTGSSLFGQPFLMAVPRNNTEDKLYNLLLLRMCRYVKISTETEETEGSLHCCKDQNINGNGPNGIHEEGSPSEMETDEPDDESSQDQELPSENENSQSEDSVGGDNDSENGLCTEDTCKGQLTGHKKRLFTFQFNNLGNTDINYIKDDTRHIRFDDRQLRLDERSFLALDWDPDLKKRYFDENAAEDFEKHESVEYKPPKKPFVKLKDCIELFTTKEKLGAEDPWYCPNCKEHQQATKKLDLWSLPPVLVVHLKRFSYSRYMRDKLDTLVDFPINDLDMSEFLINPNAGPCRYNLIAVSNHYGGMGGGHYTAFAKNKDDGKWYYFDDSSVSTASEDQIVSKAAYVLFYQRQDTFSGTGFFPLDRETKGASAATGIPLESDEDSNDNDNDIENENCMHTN
Procedure, shortened: as §1

Measured: log2 ratio of Biotin-Ahx-Ub-VS probe labelling

Sequence of USP10 (Q14694 whole entry): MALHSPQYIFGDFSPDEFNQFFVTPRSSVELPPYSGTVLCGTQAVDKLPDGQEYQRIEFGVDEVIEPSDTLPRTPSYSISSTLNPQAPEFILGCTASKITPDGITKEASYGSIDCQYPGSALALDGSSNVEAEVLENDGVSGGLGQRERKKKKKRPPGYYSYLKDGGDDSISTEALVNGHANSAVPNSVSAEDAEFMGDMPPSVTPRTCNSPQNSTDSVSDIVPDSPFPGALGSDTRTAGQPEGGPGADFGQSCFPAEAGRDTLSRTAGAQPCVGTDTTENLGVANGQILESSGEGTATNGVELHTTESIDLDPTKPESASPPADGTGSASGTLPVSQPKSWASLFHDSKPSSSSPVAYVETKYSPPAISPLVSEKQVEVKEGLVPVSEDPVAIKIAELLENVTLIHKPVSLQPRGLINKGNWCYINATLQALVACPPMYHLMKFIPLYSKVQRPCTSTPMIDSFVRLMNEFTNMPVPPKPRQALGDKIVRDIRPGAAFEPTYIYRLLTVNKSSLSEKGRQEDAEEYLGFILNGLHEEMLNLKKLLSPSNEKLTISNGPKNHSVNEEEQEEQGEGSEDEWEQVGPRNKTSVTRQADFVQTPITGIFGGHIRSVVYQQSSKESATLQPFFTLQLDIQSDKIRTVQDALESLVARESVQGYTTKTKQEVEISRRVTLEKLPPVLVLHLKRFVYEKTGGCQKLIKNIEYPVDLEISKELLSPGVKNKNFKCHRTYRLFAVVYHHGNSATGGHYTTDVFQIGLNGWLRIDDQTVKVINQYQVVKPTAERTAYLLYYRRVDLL
Sequence of UCHL1 (P09936 whole entry, looked up): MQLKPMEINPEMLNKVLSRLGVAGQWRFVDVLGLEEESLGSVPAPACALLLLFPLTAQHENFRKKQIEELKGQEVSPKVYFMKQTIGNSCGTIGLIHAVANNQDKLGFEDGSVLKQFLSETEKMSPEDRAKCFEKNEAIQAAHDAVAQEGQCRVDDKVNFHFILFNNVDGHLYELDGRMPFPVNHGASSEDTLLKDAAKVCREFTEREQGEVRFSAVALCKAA

Cl.O=C(CCl)NCc1ccnc(Oc2ccccc2F)c1
inactive: [1] -0.263 | [2] -0.533 | [3] -0.054 | [4] -0.0622 | [6] 0.27 | [7] -0.282 | [8] -0.187 | [9] -0.115
active: [5] -1.49
